An excerpt weighted towards active compounds, which were near 2.3% of everything screened.
CHO-K1 Ca PAM – nonselective calcium activators in parental CHO-K1 cells, primary screen, counter-screen for M1 PAM project, cell-based, Fluo-8 calcium fluorescence, full deck, 1536-well. ATP EC20; 0% at ATP EC20, 100% at ATP max. activation, % at 3 µM. 360,000 compounds, 0.02% hits. AID 602247, 2012;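 active means activation above the run cutoff, the mean activation of all test compounds plus 3 SD, cut at about 40% in these data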;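 further: peak over basal fluorescence ratio in a 140 s read after ATP addition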
M1 PAM – human M1 muscarinic receptor positive allosteric modulators, primary screen, CHO-K1 cells, Fluo-8 calcium fluorescence, 1536-well; AID 588819, 2011; Muscarinic acetylcholine receptor M1 (Homo sapiens), P11229; activation, % at 3 µM; 360,000 compounds, 0.088% hits; CHO-K1 hM1, ACh EC20; 0% = ACh EC20, 100% = maximal ACh; in the data active means activation above about 19%, passing the limit was not always enough
Target sequence (P11229 whole entry, looked up): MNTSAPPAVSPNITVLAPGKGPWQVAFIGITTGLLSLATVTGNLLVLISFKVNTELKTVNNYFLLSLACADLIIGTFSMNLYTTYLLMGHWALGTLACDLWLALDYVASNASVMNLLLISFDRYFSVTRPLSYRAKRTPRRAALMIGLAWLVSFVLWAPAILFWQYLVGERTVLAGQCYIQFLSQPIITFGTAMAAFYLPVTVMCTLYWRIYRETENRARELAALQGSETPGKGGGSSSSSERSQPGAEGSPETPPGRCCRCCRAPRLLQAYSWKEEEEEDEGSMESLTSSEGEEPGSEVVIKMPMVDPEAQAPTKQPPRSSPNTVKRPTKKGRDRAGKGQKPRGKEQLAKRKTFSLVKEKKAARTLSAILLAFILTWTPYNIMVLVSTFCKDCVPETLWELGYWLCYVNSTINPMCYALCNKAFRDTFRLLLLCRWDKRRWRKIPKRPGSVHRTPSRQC
M1 ag – human M1 muscarinic receptor agonists, primary screen, Fluo-8 calcium fluorescence, CHO-K1 cells, HTS; Muscarinic acetylcholine receptor M1 (Homo sapiens), P11229; CHO-K1 hM1, agonist mode; 0% DMSO, 100% acetylcholine EC100; activation, % at 3 µM; 360,000 compounds, 0.33% hits;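 active means activation above the run's mean compound activation plus 3 SD, cut at about 16% in these data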;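 further: peak over basal fluorescence ratio within a 140 s kinetic read after compound addition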
M1 antag – human M1 muscarinic receptor antagonists, primary screen, CHO-K1 cells, Fluo-8 calcium fluorescence, 1536-well | Muscarinic acetylcholine receptor M1 (Homo sapiens), P11229 | CHO-K1 hM1, ACh EC80 antagonist | inhibition, % at 3 µM | 360,000 compounds, 1.3% hits | AID 588852, 2011;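 active means percent inhibition above its own plate's cutoff, namely the mean of that plate's compound wells plus 3 SD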;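 further: peak over basal fluorescence ratio during 140 s after agonist addition; 0% = ACh EC80 plus DMSO and 100% = DMSO alone without agonist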
M1 ag parental – counter-screen for M1 agonists: effect in parental CHO-K1 cells | activation, % at 3 µM | Fluo-8 calcium fluorescence; scaled to maximal ATP response, vehicle zero | 360,000 compounds, 0.48% hits; in the data active means activation above about 15%;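 further: untransfected CHO-K1 host cells lacking M1 receptor as counterscreen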
CHO-K1 Ca antag – M1 antagonist counterscreen hit in parental CHO-K1 cells. ATP-induced calcium, Fluo-8 fluorescence. inhibition, % at 3 µM. 360,000 compounds, 0.6% hits;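 active means inhibition above a per-plate cutoff, the plate's mean sample inhibition plus 3 SD, cut at about 24% in these data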;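 further: 0% = DMSO plus EC80 ATP and 100% = DMSO alone without ATP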
Numbers without * were called inactive.

CCOc1ccc(NC(=O)CN(C)C(=O)CC2OC(=O)c3ccccc32)cc1OCC (centres undefined) was read as CHO-K1 Ca PAM -10, M1 PAM 3, M1 ag -3, M1 antag -6, M1 ag parental 1 and CHO-K1 Ca antag -12.
Screening COC(=O)CSc1nc(-c2cccs2)ccc1C#N returned CHO-K1 Ca PAM 19, M1 PAM -18, M1 ag -8, M1 antag 47*, M1 ag parental 2 and CHO-K1 Ca antag -7.
NC(=O)C1C2C=CC(C2)C1c1ccccc1 (centres undefined) was read as CHO-K1 Ca PAM -8, M1 PAM -3, M1 ag -3, M1 antag 4, M1 ag parental 0 and CHO-K1 Ca antag 15.
`Cc1cc(C)nc(/N=C(\N)N(Cc2ccccc2)Cc2ccccc2)n1` gave CHO-K1 Ca PAM -15, M1 PAM -33, M1 ag -14, M1 antag 100*, M1 ag parental 4 and CHO-K1 Ca antag 18.
Screening Cn1cnc2c(cnn2C)c1=O returned CHO-K1 Ca PAM 17, M1 PAM 0, M1 ag -1, M1 antag -9, M1 ag parental 1 and CHO-K1 Ca antag -9.
For Cc1nn(C(C)C(=O)NCc2ccco2)c(C)c1[N+](=O)[O-] (centres undefined) the results were CHO-K1 Ca PAM 15, M1 PAM 10, M1 ag 2, M1 antag -11, M1 ag parental 19* and CHO-K1 Ca antag -1.
Screening Cc1cc(C)cc(NC(=O)c2ccc(CSc3nnc(C)s3)cc2)c1 returned CHO-K1 Ca PAM -4, M1 PAM -12, M1 ag 0, M1 antag 36*, M1 ag parental 4 and CHO-K1 Ca antag 16.
For COc1ccc(S(=O)(=O)Nc2cc3[nH]c(=O)oc3cc2C)cc1 the results were CHO-K1 Ca PAM 14, M1 PAM 18, M1 ag 1, M1 antag -13, M1 ag parental 2 and CHO-K1 Ca antag -3.
Screening COc1ccc(CNC(=O)c2ccc(S(=O)(=O)NCc3ccco3)cc2)cc1 returned CHO-K1 Ca PAM 2, M1 PAM 5, M1 ag -1, M1 antag -7, M1 ag parental 4 and CHO-K1 Ca antag -7.
Screening Cc1ccc(NC(N)=S)cc1C returned CHO-K1 Ca PAM 12, M1 PAM 7, M1 ag -4, M1 antag -2, M1 ag parental 0 and CHO-K1 Ca antag 8.
CCO[C@H]1OC(C(=O)N2CCOCC2)=C[C@@H](c2ccccc2)[C@@H]1CCCO was read as CHO-K1 Ca PAM 15, M1 PAM -22, M1 ag -9, M1 antag 67*, M1 ag parental 1 and CHO-K1 Ca antag -14.
For COc1ccc(F)cc1-c1cc(NC(C)=O)c2ncc(-c3cc(OC)c(OC)c(OC)c3)n2c1 the results were CHO-K1 Ca PAM 11, M1 PAM -5, M1 ag 5, M1 antag 8, M1 ag parental 8 and CHO-K1 Ca antag 7.
`CCC(=O)Nc1ccc2c(c1)nc1n2CCSC1` gave CHO-K1 Ca PAM -7, M1 PAM 0, M1 ag -3, M1 antag 9, M1 ag parental 0 and CHO-K1 Ca antag 24*.
O=C(NCc1ccco1)/C(=C/C=C\c1ccccc1)NC(=O)c1ccc(Br)o1 was read as CHO-K1 Ca PAM 14, M1 PAM -1, M1 ag -5, M1 antag 4, M1 ag parental 18* and CHO-K1 Ca antag 15.
For CCOc1ccc(S(=O)(=O)N2CCCCC2)cc1NC(=O)CN1C(=O)NC(CC)(c2ccccc2)C1=O (centres undefined) the results were CHO-K1 Ca PAM -5, M1 PAM 6, M1 ag -2, M1 antag -11, M1 ag parental 4 and CHO-K1 Ca antag 9.
COc1cccc(-c2cc(C(=O)NCC3CCCO3)c3cc(C)cc(C)c3n2)c1 (centres undefined) was read as CHO-K1 Ca PAM 13, M1 PAM 0, M1 ag -3, M1 antag 3, M1 ag parental 3 and CHO-K1 Ca antag -4.
`O=C(NCC1CCCO1)c1cccc2c1C(=O)c1ccc(N3CCC(Cc4ccccc4)CC3)cc1S2(=O)=O` (centres undefined) gave CHO-K1 Ca PAM -3, M1 PAM -23, M1 ag 17*, M1 antag 38*, M1 ag parental 17* and CHO-K1 Ca antag 12.
Screening COc1cc(/C=N/NC(=O)C2CCN(CC(O)COCc3ccccc3)CC2)ccc1O (centres undefined) returned CHO-K1 Ca PAM 20, M1 PAM 17, M1 ag -10, M1 antag -11, M1 ag parental 1 and CHO-K1 Ca antag -5.
COc1ccc(S(=O)(=O)N2CCN(CCc3ccccc3)CC2)cc1 was read as CHO-K1 Ca PAM 1, M1 PAM -1, M1 ag -6, M1 antag -5, M1 ag parental 0 and CHO-K1 Ca antag 4.
`CCc1nn(C(C)C(=O)NCCN2CCCCCC2)c(=O)c2cc3occc3n12` (centres undefined) gave CHO-K1 Ca PAM -16, M1 PAM -22, M1 ag -5, M1 antag 38*, M1 ag parental -1 and CHO-K1 Ca antag -2.
Screening Cc1ccc(C)c2sc(N3CCN(C(=O)c4ccc([N+](=O)[O-])o4)CC3)nc12 returned CHO-K1 Ca PAM -35, M1 PAM 0, M1 ag -3, M1 antag 0, M1 ag parental 0 and CHO-K1 Ca antag 21.
Screening NC(=O)c1ccsc1NC(=O)COC(=O)Cc1ccc(F)cc1 returned CHO-K1 Ca PAM -8, M1 PAM -9, M1 ag 6, M1 antag 10, M1 ag parental 17* and CHO-K1 Ca antag 14.
Screening COCCCNC(=O)C1c2ccccc2Oc2ccccc21 returned CHO-K1 Ca PAM 2, M1 PAM 1, M1 ag -5, M1 antag -4, M1 ag parental 1 and CHO-K1 Ca antag 2.
CC(OC(=O)Cc1c[nH]c2ccccc12)C(=O)Nc1ccccc1F (centres undefined) was read as CHO-K1 Ca PAM -5, M1 PAM 1, M1 ag -1, M1 antag 1, M1 ag parental 1 and CHO-K1 Ca antag 2.
O=C(NCCCN1CCOCC1)c1cccc(NS(=O)(=O)c2ccc(Br)cc2)c1 was read as CHO-K1 Ca PAM 14, M1 PAM 5, M1 ag -7, M1 antag -11, M1 ag parental 0 and CHO-K1 Ca antag -13.

Screens: PubChem BioAssay, The Scripps Research Institute Molecular Screening Center
